Assay results published in PubChem BioAssay (NCI).
Compounds without any hit were thinned out: in the full panel of roughly 83,000, 20% have a hit.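 For each line, cells grew in 96-well plates with the test compound present at a single concentration for 48 hours.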 Calls of active or inactive are those of the source. Rule for the calls: active = growth percent below 10; inactive = the rest.

System: HL-60(TB) leukemia
Experiment: NCI-60 one-dose screen, 48 h (100 = growth as untreated, 0 = no growth, -100 = all killed)
Details: 10 µM unless noted

Compound | growth
C=CCNC(=S)N/C=C(/C(=O)c1ccccc1)c1ccccc1 | 101% (inactive)
COC(=O)/C=C1/CCCCC1(C)C(=O)OC (stereo not given) | 102% (inactive)
N#Cc1c(NC(=O)c2ccccc2I)sc2c1CCCC2 | 12.6% (inactive)
C=C1/C(=C\C=C2/CCC[C@]3(C)[C@@H]([C@H](C)CCCC(C)(C)O)CC[C@@H]23)C[C@@H](OC(=O)CBr)C[C@@H]1O | -59.4% (active)
CCOC(=O)C1=C(C)N=C2SC=C(c3ccc(F)cc3)N2[C@H]1c1cn(-c2ccccc2)nc1-c1ccc(Cl)cc1 | 88.3% (inactive)
CC1(COc2ccc3c(c2)ncn3-c2ccc3cccc(N4CCC(N)CC4)c3n2)COC1 | -46.9% (active)
COc1cccc(C2C3=C(COC3=O)N(CCO)c3cc4c(cc32)OCO4)c1 (stereo not given) | -2.69% (active)
NC(=S)NN=C1CCCCC1 | 74.1% (inactive)
Cn1cc(-c2nnc(-c3ccccc3)s2)c2cc(Br)cnc21 | 103% (inactive)
COC1OC(C(O)C(O)CO)C(O)C(O)C1O (stereo not given) | 108% (inactive)
COc1ccc(Nc2ncccc2/C=C/C(=O)c2cc(OC)c(OC)c(OC)c2)cc1 | -42.4% (active)
CC(C)CCC[C@@H](C)[C@H]1CC[C@H]2[C@@H]3CC=C4N(c5ccccc5)C(=O)CC[C@]4(C)[C@H]3CC[C@]12C | 90.9% (inactive)
CN1C(=O)/C(=C\c2c(Cl)cccc2Cl)c2ccccc21 | 80.9% (inactive)
CC1CCCCN1CCCNC(=O)c1ccc2c(c1)sc1nc(-c3ccc(F)cc3)cn12 (stereo not given) | 74.1% (inactive)
CN1CCN(c2ccc3cc(-c4nc5ccccc5[nH]4)c(=O)oc3c2)CC1 | 73% (inactive)
O=C(Nc1ccccc1C(F)(F)F)C1=NCCCCN1 | 99.8% (inactive)
O=C(c1ccc(Cl)cc1)c1ccccc1Cl | 96.4% (inactive)
Cc1[nH]n(C(=O)c2ccncc2)c(=O)c1N=Nc1ccc(O)c(C(=O)O)c1 | 53.4% (inactive)
CCN(CC)CCCOc1ccc2ncnc(Nc3ccc(Oc4cccc(C(F)(F)F)c4)c(Cl)c3)c2c1 | -45.2% (active)
COc1ccc(/C=N/C2=C(C#N)C(c3ccccc3)c3c(ccc4ccccc34)O2)cc1 (stereo not given) | -18.1% (active)

Compound | growth
COC(=O)Nc1nc2ccc(C(=O)c3cccc(I)c3)cc2[nH]1 | -41.7% (active)
CCn1cc(Cc2cc(C(=O)Nc3cc4cc(OC)c(OC)cc4c(C)n3)ccc2Cl)cn1 | 13.9% (inactive)
CCC(C)(O)CCC(C)(O)CC (stereo not given) | 101% (inactive)
COc1cc(OC)c2c(=O)cc(-c3ccccc3)oc2c1 | 72% (inactive)
CCCCCCCCCCCCc1ccc(C(=O)/C=C/C(=O)O)cc1 | 26.6% (inactive)
CCN1C(=O)N(CC)C2NC(SC)=NC21 (stereo not given) | 103% (inactive)
Cc1nc(N)nc(N[C@@H](C)c2nc3cccc(NCc4ccc(C(=O)NO)cc4)c3c(=O)n2-c2ccccc2)n1 | 43.1% (inactive)
CCCCCc1c(C)[nH]c(/C=C2\N=C(c3ccc[nH]3)C=C2Oc2ccc(Cl)cc2)c1C | -40.3% [100 µM] (active)
COc1cc([C@H](C)c2ccc3ccccc3c2)cc(OC)c1OC | -5.85% (active)
O=C(Nc1ccc(I)cc1)c1cc([N+](=O)[O-])ccc1O | 20.6% (inactive)
Nc1ccc(S(=O)(=O)O)c2cc(S(=O)(=O)O)cc(O)c12 | 99.2% (inactive)
Clc1ccc(-c2nc(-c3cccs3)cn3ccnc23)cc1 | 98.8% (inactive)
C(=C(\C1=NCCN1)n1ccc2ccccc21)/c1ccccc1 | 96.8% (inactive)
Cc1ccc(-c2csc(NC(=O)c3ccccc3CN3C(=O)c4ccccc4C3=O)n2)cc1 | 95.3% (inactive)
Cc1ccc2oc(=O)cc(C3c4ccc([nH]4)C(c4cc(=O)oc5ccc(C)cc45)c4ccc([nH]4)C(c4cc(=O)oc5ccc(C)cc45)c4ccc([nH]4)C(c4cc(=O)oc5ccc(C)cc45)c4ccc3[nH]4)c2c1 (stereo not given) | -24% (active)
COC(=O)c1ccc2oc(NC(=O)c3ccc(N4CCOCC4)c([N+](=O)[O-])c3)nc2c1 | 96.7% (inactive)
Cc1cc(Nc2nc(N3CCN(C)CC3)nc3ccccc23)n[nH]1 | 96.6% (inactive)
CCCN=C1NC(=O)/C(=C/c2nc(-c3ccc(OC)cc3)n3ccccc23)S1 | 79.8% (inactive)
O=C1CCC(C(=O)NCCNCCNC(=O)C2CCC(=O)N2)N1 (stereo not given) | 89.2% (inactive)
COC(=O)c1nc(-c2ccc(C)cc2)oc1S(=O)(=O)c1ccc(Cl)cc1 | 51.8% (inactive)
